Hit rate of the full screen: of about 310,000 compounds, about 14,000 (4.5%) showed an effect of 50% or more. The effect is printed as a negative number. The sample holds strong results, similar compounds and a random draw of the others, so the mix is not that of the screen.
Biological target: human ether-à-go-go-related gene (hERG) potassium channel (human, UniProt Q12809)
Test: primary screen, population patch clamp on CHO cells stably expressing hERG; higher = less effect of the substance
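Note: peak tail current of the secondary pulse compared with the same well before compound.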

human ether-à-go-go-related gene (hERG) potassium channel, sequence (Q12809 whole entry, looked up): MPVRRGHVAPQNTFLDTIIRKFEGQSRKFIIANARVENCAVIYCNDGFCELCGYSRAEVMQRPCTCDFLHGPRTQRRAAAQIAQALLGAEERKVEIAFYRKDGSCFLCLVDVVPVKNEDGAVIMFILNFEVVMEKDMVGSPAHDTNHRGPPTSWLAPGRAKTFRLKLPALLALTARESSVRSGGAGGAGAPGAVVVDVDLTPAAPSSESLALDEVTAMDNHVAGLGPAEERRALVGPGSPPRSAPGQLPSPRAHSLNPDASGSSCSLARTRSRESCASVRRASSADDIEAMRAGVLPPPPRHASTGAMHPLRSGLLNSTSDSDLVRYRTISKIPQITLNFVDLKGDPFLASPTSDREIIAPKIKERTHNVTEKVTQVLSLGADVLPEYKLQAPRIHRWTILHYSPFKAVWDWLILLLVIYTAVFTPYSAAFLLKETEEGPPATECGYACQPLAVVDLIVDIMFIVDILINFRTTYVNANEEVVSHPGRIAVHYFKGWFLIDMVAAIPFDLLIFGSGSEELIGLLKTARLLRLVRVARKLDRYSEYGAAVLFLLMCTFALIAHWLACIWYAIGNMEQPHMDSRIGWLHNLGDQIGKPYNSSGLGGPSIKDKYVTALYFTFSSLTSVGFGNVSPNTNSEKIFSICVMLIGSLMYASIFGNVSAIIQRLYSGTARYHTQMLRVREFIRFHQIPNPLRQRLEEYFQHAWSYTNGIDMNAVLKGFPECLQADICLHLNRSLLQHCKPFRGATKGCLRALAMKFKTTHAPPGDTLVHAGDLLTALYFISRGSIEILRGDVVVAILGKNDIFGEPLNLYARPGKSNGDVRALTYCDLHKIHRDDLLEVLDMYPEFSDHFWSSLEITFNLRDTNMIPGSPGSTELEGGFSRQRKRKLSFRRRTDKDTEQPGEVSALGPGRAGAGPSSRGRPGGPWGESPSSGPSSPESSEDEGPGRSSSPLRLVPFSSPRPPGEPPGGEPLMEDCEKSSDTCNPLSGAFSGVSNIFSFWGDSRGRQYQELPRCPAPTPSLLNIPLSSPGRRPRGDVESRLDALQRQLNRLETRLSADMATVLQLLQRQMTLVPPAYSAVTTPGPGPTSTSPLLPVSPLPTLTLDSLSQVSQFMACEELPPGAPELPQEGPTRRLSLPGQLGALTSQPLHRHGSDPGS

SMILES	hERG current change (%, negative = inhibition) at 10uM [%]
COc1cccc(-n2c(SCC(=O)Nc3nccs3)nnc2-c2ccoc2C)c1	-76.8
CCOc1cc(-c2sc(Nc3ccccc3)n[n+]2-c2ccc(F)cc2)ccc1OC.[Cl-]	23.6
Cc1csc(NC(=O)CS(=O)(=O)c2ccccc2)n1	-18.1
COc1ccccc1NC(=S)NNC(=O)c1ccccc1Br	-70.9
Cc1cc(C)nc(N(C#N)Cc2ccccc2C)n1	-51.4
O=C(N/N=C/c1ccc[nH]1)c1ccc(COc2cccc3cccnc23)cc1	-58.3
O=C(c1cc2ccccc2oc1=O)N1CCN(Cc2ccc3c(c2)OCO3)CC1	-53.7
Cc1ccc(/C=N/NC(=O)c2nnn(-c3nonc3N)c2C(C)C)o1	-4.22
COc1ccc(N(Cc2ccccc2)N=O)cc1	-23.3
CCOC(=O)C1CCCN(c2nc3ccccc3nc2NS(=O)(=O)c2ccc(C)cc2)C1 (stereo not drawn)	-44.8
O=C(COc1ccccc1)Nc1nccs1	-13.5
O=C(CSc1ccc(Cl)cc1)NCc1ccncc1	-14.2
CC(C)c1cccc(C(C)C)c1NC(=O)CN1C(=O)NC2(CCCC2)C1=O	14.8
CC(NC(=O)Cn1ccsc1=N)C12CC3CC(CC(C3)C1)C2.Cl (stereo not drawn)	-34.4
COc1cc2c(cc1OC)-c1cc(Nc3ccc(C)cc3)nc(=O)n1CC2	-8.97
COc1ccc2c(c1)CC(N1CCN(C)CC1)c1cc(OC)ccc1S2.O=C(O)/C=C\C(=O)O (stereo not drawn)	-25.9
CC(=O)Nc1ccccc1-c1nn[nH]n1	0.73
COc1ccc(OC)c(C2/C(=C(/O)c3ccc(C)cc3)C(=O)C(=O)N2Cc2ccco2)c1 (stereo not drawn)	-7.22
CS/C(N)=N/S(=O)(=O)c1ccc(NC(C)=O)cc1	17.6
C=CCn1c(SCC(=O)c2cccs2)nc2sc(CC)cc2c1=O	-4.31
CCCc1cnc(N2CCN(C(=O)c3ccccc3)CC2)nc1	-57.1
Cc1ccc(CN(C(=O)Cn2nnc3ccccc32)C(C(=O)NCc2ccco2)c2cccs2)cc1 (stereo not drawn)	-23.1
Cc1ccc(C)c(S(=O)(=O)N2CCN(CC(=O)NC(=O)NCc3ccco3)CC2)c1	-24.5
O=C(Cc1ccc(Cl)cc1)Nc1ccc(SC(F)F)cc1	-1.83

SMILES	hERG current change (%, negative = inhibition) at 10uM [%]
Fc1ccccc1CSc1nnc(-c2ccccc2)o1	-9.31
OCCNc1c2ccccc2nc2c(F)c(F)c(F)c(F)c12	14.6
COc1cccc(NC(=O)c2sc3ncn(CC(=O)N4CCN(c5ccccn5)CC4)c(=O)c3c2C)c1	-0.877
C[C@@]12C(=O)N(c3ccc(C(F)(F)F)cc3)C(=O)N1[C@@H]1c3ccccc3OC[C@@H]1[C@H]2c1ccccc1	20
COc1cc(CN2CCCC(C(=O)Nc3ccccc3Oc3cccnc3)C2)ccc1F (stereo not drawn)	-39
O=C(c1ccc(F)cc1)c1cn(Cc2ccc(F)cc2)c2cc3c(cc2c1=O)OCCO3	-71.1
CC1=NN(C(=O)c2ccc(Cn3nc(C)c([N+](=O)[O-])c3C)o2)C(O)(C(F)(F)F)C1 (stereo not drawn)	-52.8
O=C(O)c1cccc(NS(=O)(=O)c2ccc(Oc3ccc(S(=O)(=O)Nc4cccc(C(=O)O)c4)cc3)cc2)c1	20.3
COc1ccc(CC2(CO)CCN(C(C)Cc3ccc(Cl)cc3)CC2)cc1 (stereo not drawn)	-80.4
CCOC(=O)N1CCC(N2C(=O)c3ccccc3C2Nc2ccccc2)CC1 (stereo not drawn)	-9.74
O=C(O)c1cc(C(F)(F)F)nc2ccccc12	3.92
CCCn1c(SCc2ccc(Cl)cc2)nc2c1c(=O)[nH]c(=O)n2C	0.36
C=CCSc1nnnn1-c1ccc(OC)cc1	-20
CC(=O)c1cccc(NS(=O)(=O)c2cc3c(cc2C)N(C(C)=O)CCO3)c1	14.3
Cc1ccc(NC(=O)CN2CCN(Cc3ccccc3)CC2)c(Br)c1.Cl	-72.5
CCOCCN1CCN(c2c(C)c(C)nc3cc(-c4cc(OC)cc(OC)c4)nn23)CC1	-73.3
Cl.OCCNc1nc(Nc2ccc(O)cc2)nc2ccccc12	-28.6
CCCOC(=O)c1ccc(Nc2nc(C)cc(=O)[nH]2)cc1	3.46
C=CCNC(=O)CC1C(=O)NCCN1Cc1ccc(-c2ccccc2)cc1 (stereo not drawn)	-7.59
COc1ccc2cc3cc(C(=O)NCCN4CCN(Cc5ccccc5)CC4)oc3nc2c1	-71.8
Cc1ccc(C2CC2C(=O)NNC(=S)Nc2cccc(Cl)c2)cc1 (stereo not drawn)	-4.44
C=CCNC(=O)/C=C/c1cccs1	16.4
COc1cc(/C=C(\C#N)c2nc3ccccc3[nH]2)cc(Br)c1OCc1ccccc1	0.571
CS(=O)(=O)Nc1ccc(C2=NN(C(=O)c3cccc(F)c3)C(c3cccs3)C2)cc1 (stereo not drawn)	-53.8

SMILES	hERG current change (%, negative = inhibition) at 10uM [%]
Cc1ccc(/C=C2\C(=N)N3N=C(CC(=O)N4CCCCC4)SC3=NC2=O)cc1	17.4
O=C(c1ccco1)N1CCN(c2nc3ccsc3c(=O)s2)CC1	-79
O=C(Nc1ccc(S(=O)(=O)N2CCOCC2)cc1)c1ccccc1F	6.32
Cc1cc(C)cc(CC2CC(=O)N(c3ccc([N+](=O)[O-])cc3)C2=O)c1 (stereo not drawn)	9.78
CC(=O)[O-].[K+].c1ccc2c(c1)OCCOCCOc1ccccc1OCCOCCO2	-74.7
COc1ccccc1CNC(=O)N1CCN(c2ccccc2C)CC1	6.36
CCC(=O)c1ccc(N2CCN(C(=O)c3cccc(F)c3)CC2)c(F)c1	-41.6
CC(C)(C)c1nc2ccc([N+](=O)[O-])cc2[nH]1	-77.7
COc1cccc(Nc2cc(N3CCOCC3)c3nonc3c2[N+](=O)[O-])c1	-8.87
Cc1ccc(C(O)(C(=O)NNS(=O)(=O)c2ccc(C)cc2)c2ccc(C)cc2)cc1	-5.55
CCOC(=O)c1cc(C)n(-c2ccc(OC)c(OC)c2)c1C	-16.5
O=C(COC(=O)c1ccccc1C(=O)c1ccc(Cl)cc1)NCCc1ccccc1	-18.7
O=C1CCN(CCc2ccccc2)CCN1[C@H](COc1ccccc1)Cc1ccccc1	-78.6
CCOc1ccc(CCNC(=O)CN(C)S(=O)(=O)c2cccs2)cc1OCC	10.2
COc1ccc(Cl)cc1NC(=O)COc1ccc(S(=O)(=O)N2CCOCC2)cc1C	10.8
Cc1cccc(Oc2ccc(N)cc2)c1	-12
CCOC(=O)c1[nH]c2ccc(OC)cc2c1NC(=O)CCN1CCc2ccccc2C1	-59.5
O=C(Nc1cc(C(F)(F)F)ccc1N1CCCCC1)c1ccco1	21.2
NNC(=O)c1oc2nc(-c3ccco3)cc(-c3ccco3)c2c1N	-12.8
CN(CCc1ccccn1)C(=O)CCC1CCCN(C(=O)c2ccccn2)C1 (stereo not drawn)	21.8
O=C(COC(=O)C1CCN(c2ccc(C(F)(F)F)cn2)CC1)Nc1ccc(F)cc1[N+](=O)[O-]	13
O=C(COC(=O)CNC(=O)c1ccc(Cl)cc1Cl)NC1CCCCCCC1	15.8
COc1ccc(OCCN(C)Cc2ccccc2)cc1	-41.9
O=C(NC1CC(=O)N(c2ccc(Cl)cc2)C1)C1CC1 (stereo not drawn)	-18.2

SMILES	hERG current change (%, negative = inhibition) at 10uM [%]
O=C(c1cccc(-n2cccc2)c1)N1CCN(S(=O)(=O)c2ccccc2)CC1	-32
CCCc1cc(C(=O)Nc2ccc(C(=O)OC)cc2)cs1	5.28
Cc1cccc(NC(=O)CSc2nc3ccccc3o2)c1	3.5
Cc1ccc(C(=O)Nc2ccc(N3CCN(C(=O)c4ccco4)CC3)cc2)cc1	10.4
COc1cccc(NC(=O)Cn2nc(Cc3cccnc3)c3ccccc3c2=O)c1	-34.6
O=C(NCc1ccc2c(c1)OCO2)c1nn(-c2ccccc2)c(=O)c2ccccc12	-35.1
COc1ccc(C(=O)NC(=S)NCc2cccnc2)cc1Br	-23.9
COCCNc1oc(-c2cccs2)nc1S(=O)(=O)c1ccc(C)cc1	-26.4
CN(CCC1CCOCC1)C(=O)C1CCC(=O)N(CCc2ccc(Cl)cc2)C1 (stereo not drawn)	-62
COc1ccccc1N1CCN(C2CCCN(C(=O)c3cccc(-c4ccco4)c3)C2)CC1 (stereo not drawn)	-36.1
COc1ccc(/C=N/NC(=O)c2ccc(F)cc2)cc1CN1CCc2cc(OC)c(OC)cc2C1C (stereo not drawn)	-88.3
O=C(O)COc1ccc(S(=O)(=O)NCCc2ccccc2)cc1	6.4
CC(=O)Nc1ccc(S(=O)(=O)N2CCN(c3cc(C)nc4ncnn34)CC2)cc1	-27.9
O=C(NCc1cccnc1)c1cn(-c2ccccc2)nc1-c1ccccc1	-24.3
O=c1cc(CN2CCN(c3cccc(C(F)(F)F)c3)CC2)nc2sccn12	-46.3
O=C(c1ccco1)N1CCN(CCCCN2C(=O)c3ccccc3C2=O)CC1	-40
O=C(NCc1ccc(F)cc1)c1ccc2c(=O)n3c(nc2c1)CCCCC3	-36.7
O=C(c1ccc(OC2CCN(CCc3ccccc3)CC2)cc1)N1CCCC1	-30
COc1ccc(-c2[nH]ncc2CN(CCO)Cc2cccs2)c(F)c1	4.65
CCn1cnc2sc(C(=O)Oc3cccc(C)c3)c(C)c2c1=O	19.9
O=C(CN1CCN(c2ccccc2F)CC1)c1ccc(O)cc1O	14.2
N#CCCN(CCC#N)C(=O)C1c2ccccc2Oc2ccccc21	14.4
COc1ccc(N2CCN(C(=O)CCc3nnc4ccc(N5CCCC5)nn34)CC2)cc1	-7.68
COC(=O)c1cccc([N+](=O)[O-])c1CN1CCCC(C(N)=O)C1 (stereo not drawn)	18.4

From article PMC4336329 (PLoS ONE, 2015)
